Our source for the growth values is PubChem BioAssay (NCI).

About 83,000 compounds went through this panel and 20% of them were active in at least one assay; those are over-represented in the sample as a whole.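 Plates (96-well) were seeded with cells, treated with compound at one concentration, and incubated for 48 hours before percent growth was determined.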 Activity calls are given as the source filed them.

For the test, the system named is OVCAR-4 ovarian. As to the kind of experiment: NCI-60 one-dose screen, 48 h (100 = growth as untreated, 0 = no growth, -100 = all killed). The following applies: 10 µM unless noted. As for the experimental part:
Growth inhibition of the OVCAR-4 human tumor cell line is measured as a screen for anti-cancer activity. Cells are grown in 96 well plates and exposed to the test compound for 48 hours. Compounds are tested at a single concentration, which is 10^-5 M for most compounds. The reported endpoint is percent growth (GI% or GIPRCNT), where numbers from 0 - 100% represent growth inhibition, and numbers from -100% - 0 represent cell death. For example, a value of 40 represents 60% growth inhibition. A value of 0 means no net growth occurred over the course of the experiment. A value of -40 indicates 40% of cells at the beginning of the experiment died by the end of the experiment. A value of -100 means all cells are dead at the end of the experiment.
NCI-60 Human Tumor Cell Lines Screen was performed using the standard one-dose NCI protocol, which is described in more detail at https://dtp.cancer.gov/discovery_development/nci-60/default.htm.
Compounds with GIPRCNT values below 10 were considered active. Activity score was based on GIPRCNT using the following formula: […]
Score is 0 for GIPRCNT values of 100 or above, 50 for GIPRCNT values of 0, and 100 for GIPRCNT values of -100.
In the case of `CC(COC(=O)c1ccccc1)N1CC2CCC(C1)O2` (stereo not given), the growth was 107% (inactive).

With `COc1ccc(Nc2ncnc3c2sc2nc(C)cc(C)c23)cc1`, the growth was 95.2% (inactive).

As to `COc1cc(/C=C/c2ccc3c(Br)cc(Br)c(O)c3n2)ccc1O`, the growth was 17.4% (inactive).

For the molecule `CC(=O)c1ccc(Nc2nc(Cl)nc(Oc3c(Cl)cccc3Cl)n2)cc1`, the growth is 67.2% (inactive).

In the case of `COc1ccc(-c2cnc3ccnn3c2-c2cc(OC)c(OC)c(OC)c2)cc1`, the growth was 75.4% (inactive).

Consider `CCOC(=O)c1ccc(NC(=O)NC2=NCCS2)cc1`, for which the growth was 70.6% (inactive).

Take `Cc1c(O)c(=O)n(-c2ccccc2)n1C`: the growth was 111% (inactive).

Regarding `Cc1cc(NC(=O)C2c3ccccc3C(=O)N(CC(C)C)C2c2cccs2)no1` (stereo not given), the growth was -8.84% (active).

Turning to `COc1cc(C2CC(c3cccc(Nc4ccnc5cc(Cl)ccc45)c3)=NN2c2ccc(Cl)cc2)cc(OC)c1OC` (stereo not given), the growth was 115% (inactive).

For the molecule `C=CCOc1c(Br)cc(Br)cc1Br`, the growth is 63.4% (inactive).

In the case of `CC1CN(CCCOC(=O)Nc2ccc(Cl)cc2)CCN1C(C)(C)C` (stereo not given), the growth was 111% (inactive).

With `COc1cc(C)cc2oc3oc(=O)c(-c4csc(-c5cc6ccccc6oc5=O)n4)cc3c(=O)c12`, the growth is 106% (inactive).

`CC1=NOCC(=O)N1`: the growth was 95.4% (inactive).

As for `Nc1cc2nc3ccccc3oc-2cc1=O`, the growth is 69.6% (inactive).

Take `CC1=NC(c2ccc(Cl)cc2)C2=C(N1)/C(=C/c1ccc(Cl)cc1)CCC2` (stereo not given): the growth is 83.6% (inactive).

`O=C(O)c1ccccc1N=Cc1ccccc1`: the growth was 107% (inactive).

As to `C#CC[C@@H]1C[C@]2(C)[C@H]3CC=C4[C@H]5[C@@H](C)[C@H](C)CC[C@]5(C(=O)NCCCN5CCN(CCCN)CC5)CC[C@@]4(C)[C@]3(C)CC[C@H]2C(C)(C)[C@H]1OC(C)=O`, the growth is -17.5% (active).

For `O=c1[nH]c2cc(Cl)c(Cl)cc2o1`, the growth was 106% (inactive).

For `N=C(N)c1ccc(-c2ccc(-c3cc(Cl)cc(Cl)c3)o2)nc1`, the growth was -57.7% (active).

With `COC1=CC(c2ccc[nH]2)=N/C1=C\c1[nH]c(C)c(C(=O)CCCCCCCCC(=O)O[C@H]2CC[C@H]3C4CCc5cc(O)ccc5C4CC[C@]23C)c1C` (stereo not given in full), the growth was 49.7% (inactive).

Regarding `O=c1c2sc3ccccc3c2nnn1-c1ccc(F)c(Cl)c1`, the growth is -5.65% (active).

In the case of `O=C(C=P(c1ccccc1)(c1ccccc1)c1ccccc1)CCl`, the growth was -37.3% (active).

`C[C@]12CCc3nc(Nc4ccc(O)cc4)sc3C1=CC[C@@H]1[C@@H]2CC[C@]2(C)/C(=N/NC(N)=S)CC[C@@H]12`: the growth is -16.9% (active).

Consider `COc1cc(/C=C2\C(=O)Nc3ccc(N(C)C)cc32)cc(OC)c1OC`, for which the growth was 42.1% (inactive).

For `CC(C)(C)c1ccc(Cn2c(-c3nonc3N)nc3ccccc32)cc1`, the growth is 98.4% (inactive).

As for `CC(=O)N1N=C(c2ccc(C)cc2)CC1c1cn(-c2ccccc2)nc1-c1cccc(Nc2ccnc3cc(Cl)ccc23)c1` (stereo not given), the growth is 120% (inactive).

With `C[C@@H]1C[C@H](N)C[C@H](c2ccncc2NC(=O)c2ccc(F)c(-c3c(F)cccc3F)n2)C1`, the growth is 53.2% (inactive).

`CNC(=O)c1ccccc1Sc1ccc2c(/C=C/c3ccccn3)n[nH]c2c1`: the growth was 34.2% (inactive).

Take `CC(OC(=O)Nc1cccc(Cl)c1)C(=O)O` (stereo not given): the growth is 98.6% (inactive).

Consider `O=C(NO)c1ccc(NCc2csc3ccccc23)cc1`, for which the growth is 67.8% (inactive).

Turning to `CN1CCN(Cc2ccc(NC(=O)c3cncc(C#Cc4ccc(N)nc4)c3)cc2C(F)(F)F)CC1`, the growth was -8.78% (active).

For the molecule `COc1cc(C2=NOC(c3cc(OC)c(OC)c(OC)c3)C2)ccc1OCCCCOc1cc2c(cc1OC)C(=O)N1CCC[C@H]1C=N2` (stereo not given in full), the growth is -35.6% (active).

`Cc1n(Cc2ccc3ccccc3n2)cc[n+]1Cc1ccc2ccccc2c1`: the growth is 7.17% (active).

On to `C=CC[C@]1(O)CC[C@H]2[C@@H]3CCc4cc(O)ccc4[C@H]3CC[C@@]21C`, for which the growth is 94.3% (inactive).

Consider `Clc1cc(Br)ccc1-c1ccc(CNCC2CCNCC2)o1`, for which the growth is -40.7% (active).

For `C=CCn1c(SCC(=O)Nc2ccc(C(=O)/C=C/c3ccccc3)cc2)nnc1-c1ccc(OC)c(OC)c1`, the growth was 72.5% (inactive).

On to `COc1ccc(C2CC(c3ccc(Nc4ccnc5cc(Cl)ccc45)cc3)=NN2c2ccccc2)cc1` (stereo not given), for which the growth was 163% (inactive).

With `O=C(O)Cn1ccc2ccccc21`, the growth was 97.8% (inactive).

`CC(C)NCCCCCNc1cc(O)cc2cccnc12`: the growth was -5.19% (active).

`Oc1ccc(-c2cnc(-c3ccccc3)[nH]2)c(O)c1`: the growth is 106% (inactive).
